Compound activity deposited in PubChem BioAssay by National Center for Advancing Translational Sciences (NCATS).
Only some compounds are listed: those with a hit (about 4.7% of all), similar ones and a draw of the others.
D1 agonist: Allosteric Agonists of the Human D1 Dopamine Receptor: qHTS. D(1A) dopamine receptor (Homo sapiens), P21728. HEK293 T-REx D1 cells, calcium flux, agonist mode. activation, % at 2 µM. actives 1% (n = 360,000). AID 504660, 2011; note: 0% is about no effect
Target sequence (P21728 whole entry, looked up): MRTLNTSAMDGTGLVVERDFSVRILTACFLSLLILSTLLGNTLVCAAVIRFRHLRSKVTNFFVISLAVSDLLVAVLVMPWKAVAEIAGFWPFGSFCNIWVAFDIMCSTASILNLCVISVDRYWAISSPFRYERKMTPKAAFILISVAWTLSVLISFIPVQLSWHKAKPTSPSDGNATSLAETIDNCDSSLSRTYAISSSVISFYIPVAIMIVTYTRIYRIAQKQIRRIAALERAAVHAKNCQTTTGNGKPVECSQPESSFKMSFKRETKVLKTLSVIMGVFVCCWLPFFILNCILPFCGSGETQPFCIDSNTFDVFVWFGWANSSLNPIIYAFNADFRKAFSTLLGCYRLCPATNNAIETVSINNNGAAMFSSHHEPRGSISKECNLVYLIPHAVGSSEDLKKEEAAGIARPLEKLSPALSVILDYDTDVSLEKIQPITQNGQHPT
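Agonism was scored from calcium flux recorded over 180 s (1 read/s) after pintool compound addition, following a 10-cycle baseline. Cells were inducible force-coupled HEK293 TREx D1, plated overnight at 30 C and loaded with no-wash calcium dye.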
TRHR agonist: qHTS for Small Molecule Agonists and Allosteric Enhancers of Human TRH Receptor: Primary Screen for Agonists | Thyrotropin-releasing hormone receptor (Homo sapiens), P34981 | TRHR cells, calcium flux fluo-8, FDSS agonist mode | activation, % at 2 µM | actives 0.18% (n = 360,000) | AID 493084, 2011; note: 0% is about no effect
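In this calcium-flux screen, cells bearing human TRHR are dye-loaded with fluo-8, baselined for 10 cycles, then exposed to library compounds; positive kinetic calcium responses during the agonist phase mark hits, with TRH as control.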
TRHR enhancer: qHTS for Small Molecule Agonists and Allosteric Enhancers of Human TRH Receptor: Primary Screen for Enhancers; Thyrotropin-releasing hormone receptor (Homo sapiens), P34981; TRHR cells, fluo-8 calcium fluorescence, EC20 TRH enhancement; enhancement, % at 2 µM; actives 0.66% (n = 360,000); AID 493056, 2011; in the data active = enhancement above about 30%; note: 0% is about no effect
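Enhancer read-out: after compound pinning and an initial kinetic agonist-mode read, an EC20 of TRH (10 nM final) was injected and fluo-8 calcium signal (Ex 480/Em 530) followed at 1 s/cycle for 100 cycles in TRHR-expressing cells.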
D1 potentiator: Potentiators of Human D1 Dopamine Receptor: qHTS; HEK293 TREx D1 cells, calcium flux, dopamine EC20 potentiation; potentiation, % at 10 µM; actives 0.036% (n = 360,000); in the data active = potentiation above about 30%; note: 0% is about no effect
D1 antagonist: Antagonist of Human D 1 Dopamine Receptor: qHTS. D(1A) dopamine receptor (Homo sapiens), P21728. HEK293 TREx D1 cells, calcium flux, dopamine EC80; hits give low values. activity change, negative = inhibition, % at 10 µM. actives 3.2% (n = 360,000). AID 504652, 2011; in the data active = activity change below about -30%; note: % is set by controls: 0 for no effect and ±100 for the full control effect
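Tetracycline-induced HEK293 T-REx cells with force-coupled D1 receptor were loaded with a no-wash calcium dye. Compound was added after a 10 s baseline and read kinetically for 180 s; EC80 dopamine was then added and calcium flux followed another 180 s.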
* hit, by the source's call. Cut-off read from the data, not from the text of the source, unless noted: active = activation above about 30%; inactive = the rest.

Results for CC1(C)OC(c2ccccc2)=C/C(=C/C=C2C(=O)NC(=S)NC2=O)O1 ?
D1 agonist: 25; TRHR agonist: 11; TRHR enhancer: -9; D1 potentiator: 8; D1 antagonist: 13

What do the screens show for `Cc1cc(OCc2ccc([N+](=O)[O-])cc2)c2c3c(c(=O)oc2c1)CCCC3`?
D1 agonist: 2; TRHR agonist: 0; TRHR enhancer: -9; D1 potentiator: 5; D1 antagonist: -30*

Results for COc1ccc(Cl)cc1NC(=O)CN1C(=O)CN=C(c2ccccc2)c2cc(Cl)ccc21 ?
D1 agonist: 5; TRHR agonist: 2; TRHR enhancer: -1; D1 potentiator: 4; D1 antagonist: 0

What do the screens show for `CCN(CC(=O)Nc1ccc(NC(C)=O)cc1)C(=O)CSC(c1ccccc1)c1ccccc1`?
D1 agonist: 45*; TRHR agonist: 0; TRHR enhancer: 3; D1 potentiator: -3; D1 antagonist: -15

Results for CC(C)(C)P(=O)(N1CCOCC1)N1CCOCC1 ?
D1 agonist: 3; TRHR agonist: 1; TRHR enhancer: -8; D1 potentiator: 0; D1 antagonist: -4

How did COc1ccc(NC(=O)CCc2nc(C3=CCN(Cc4cccc(Cl)c4)CC3)no2)cc1OC do in these assays?
D1 agonist: 8; TRHR agonist: 0; TRHR enhancer: -2; D1 potentiator: -2; D1 antagonist: -9

Results for Nc1c2c(nc3sc4c(c13)CCCCC4)CCCC2 ?
D1 agonist: 20; TRHR agonist: -2; TRHR enhancer: 3; D1 potentiator: -12; D1 antagonist: -42*

Results for CN1CCc2cccc(Cl)c2CC1 ?
D1 agonist: 0; TRHR agonist: 1; TRHR enhancer: 0; D1 potentiator: -7; D1 antagonist: -64*

What do the screens show for `CN(C)C(=O)Oc1ccc(OC(=O)N(C)C)cc1`?
D1 agonist: 1; TRHR agonist: 0; TRHR enhancer: 7; D1 potentiator: -1; D1 antagonist: -5

What do the screens show for `CCN(CC)c1ccc(/C=N/c2sc3c(c2C#N)C2CCN3CC2)c(O)c1`?
D1 agonist: 247*; TRHR agonist: 52*; TRHR enhancer: -14; D1 potentiator: -2; D1 antagonist: 4

How did COC(=O)CSC1=NN1c1cc(C)nc(N)n1 do in these assays?
D1 agonist: 0; TRHR agonist: -3; TRHR enhancer: -5; D1 potentiator: 6; D1 antagonist: -33*

What do the screens show for `O=C(c1ccc(N2CC3CC(C2)c2cccc(=O)n2C3)c([N+](=O)[O-])c1)N1CCCC1` (stereo not drawn)?
D1 agonist: 3; TRHR agonist: 1; TRHR enhancer: 6; D1 potentiator: -3; D1 antagonist: -35*

Results for Cc1ccc2c(c1)C1CN(C)CCC1N2C(=O)Nc1cccc(C(F)(F)F)c1 (stereo not drawn) ?
D1 agonist: 23; TRHR agonist: 2; TRHR enhancer: 9; D1 potentiator: -4

How did COc1ccc(CCNCc2ccc(C)s2)cc1OC do in these assays?
D1 agonist: 3; TRHR agonist: 0; TRHR enhancer: -7; D1 potentiator: 7; D1 antagonist: 3

How did O=C(COc1ccccc1[N+](=O)[O-])N1CCN(CCc2ccncc2)CC1 do in these assays?
D1 agonist: 3; TRHR agonist: 0; TRHR enhancer: 0; D1 potentiator: 0; D1 antagonist: -4

What do the screens show for `CC(=O)Nc1ccc(OC(=O)N(C)c2ccc(C)cc2)cc1`?
D1 agonist: 1; TRHR agonist: 0; TRHR enhancer: 2; D1 potentiator: -6; D1 antagonist: -38*

What do the screens show for `COC(=O)C1=C(c2ccc(-c3ccccc3)c(F)c2)C[C@@H]2CC[C@H]1N2C(=O)NCCO`?
D1 agonist: 1; TRHR agonist: 0; TRHR enhancer: 0; D1 potentiator: -2; D1 antagonist: -40*

Results for Cc1ccc2c(=O)n(-c3cccc(Cl)c3)c(=O)[nH]c2c1 ?
D1 agonist: 0; TRHR agonist: -1; TRHR enhancer: 4; D1 potentiator: 0; D1 antagonist: 3

What do the screens show for `c1cc(C2N3CCCN2CC3)ccn1` (stereo not drawn)?
D1 agonist: 3; TRHR agonist: -1; TRHR enhancer: 5; D1 potentiator: 9; D1 antagonist: -44*

How did CCOc1cc2c(cc1OCC)-n1cccc1C(c1ccc(F)c(OC)c1)NC2 (stereo not drawn) do in these assays?
D1 agonist: 66*; TRHR agonist: 4; TRHR enhancer: -10; D1 potentiator: -6; D1 antagonist: -43*

Results for CNS(=O)(=O)c1ccc(N=Cc2c(O)n(-c3cccc(C)c3)c(=O)[nH]c2=O)cc1 ?
D1 agonist: 3; TRHR agonist: 0; TRHR enhancer: -5; D1 potentiator: 0; D1 antagonist: -10

How did CC(C)[C@@]1(NC(=O)[C@@H]2C[C@@H]3c4cccc5[nH]cc(c45)C[C@H]3N(C)C2)O[C@@]2(O)[C@@H]3CCCN3C(=O)[C@H](Cc3ccccc3)N2C1=O do in these assays?
D1 agonist: 29; TRHR agonist: 6; TRHR enhancer: 3; D1 potentiator: -6; D1 antagonist: -68*

Results for CN1CC=C(/C=C/c2ccc(-c3ccccc3)cc2)CC1 ?
D1 agonist: 24; TRHR agonist: 0; TRHR enhancer: 0; D1 potentiator: 1; D1 antagonist: -40*

How did COc1ccc(-c2nc(CN3C(=O)CN=C(c4ccccc4)c4ccccc43)c(C)o2)cc1 do in these assays?
D1 agonist: 13; TRHR agonist: 0; TRHR enhancer: 3; D1 potentiator: -4; D1 antagonist: -23

What do the screens show for `COCc1cc(OC(=O)N(C)C)nc2c1c(C)nn2C`?
D1 agonist: 0; TRHR agonist: 0; TRHR enhancer: -3; D1 potentiator: 0; D1 antagonist: -2

How did COC(=O)C1=C(c2ccc(F)cc2OCc2ccccc2)C[C@@H]2CC[C@H]1N2C(=O)NC1Cc2ccccc2C1 do in these assays?
D1 agonist: 2; TRHR agonist: 0; TRHR enhancer: -6; D1 potentiator: -4; D1 antagonist: -31*

How did NC(=O)c1ccsc1NC(=O)COC(=O)Cc1ccccc1 do in these assays?
D1 agonist: 17; TRHR agonist: 0; TRHR enhancer: 10; D1 potentiator: -6; D1 antagonist: -32*

Results for CCCCCCOc1ccc(CN2CCN(C)CC2)cc1 ?
D1 agonist: 31*; TRHR agonist: 2; TRHR enhancer: 2; D1 potentiator: -10; D1 antagonist: -18

What do the screens show for `Cc1c(Cl)cccc1NC(=O)CN1C(=O)C(C)N=C(c2ccccc2)c2ccccc21` (stereo not drawn)?
D1 agonist: 6; TRHR agonist: 1; TRHR enhancer: 2; D1 potentiator: 7; D1 antagonist: -7
